Dicer inh = human Dicer pre-microRNA cleavage inhibition; z-score at 25 µM; cat-ELCCA pre-miR-21 Dicer processing, chemiluminescence; stronger effect = higher value; actives 6% (n = 47,000); Q9UPY3; AID 1347074; in the data active = z-score above about 3, passing the limit was not always enough;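 note: plate controls were vehicle for no effect and no enzyme for full effect; higher signal means more uncleaved substrate so more Dicer inhibition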
Active calls of the source: *. The sample as a whole holds a higher share of hits than the screen did.

SMILES	Dicer inh
C/C(=N\Nc1nc2c(c(=O)n(C)c(=O)n2C)n1C)c1cccs1	1.57
O=C(Nc1ccccc1)Oc1cccc(N2CCOCC2)c1	3.3*
CN1CCN(C(=O)CSc2nc(-c3ccccc3)cc(C(F)(F)F)n2)CC1	2.21
c1ccc(CN2CCC(N3CCN(C4CCCCC4)CC3)CC2)cc1	0.42
CC(C)S(=O)(=O)C/C(N)=N/OCc1ccc(Cl)cc1	-0.68
CC(C)(C)OC(=O)N1Cc2ccccc2C[C@H]1C(=O)NCCN1CCCCC1	-1.78
O=C(c1ncn[nH]1)N(Cc1cc2ccccc2[nH]c1=O)c1ccccc1	0.09
COc1cc(NC(=O)N2c3ccccc3Sc3ccccc32)c(C(=O)O)cc1OC	2.81
CC(C)(C)c1ccc(C(=O)N/N=C(/C(=O)O)c2ccccc2)cc1	0.11
CN1C2C=C(N(CCc3ccccc3)C(=O)c3ccccc3)CC1CC2 (stereo not drawn)	3.14*
CC(=O)Oc1ccc(C2C(C(=O)OC3CCCCC3)=C(C)NC3=C2C(=O)CC(C)(C)C3)cc1 (stereo not drawn)	-0.4
Cc1ccc(-n2c(-c3ccc(-n4c(C)ccc4C)cc3)n[nH]c2=S)cc1	2.38
COc1ccc(C2C=C(c3ccc(Cl)cc3)NC(=O)C2C#N)cc1 (stereo not drawn)	4.38*
CCOC(=O)N/N=C/c1ccc(N(C)CCC#N)cc1	-0.63
COC(=O)c1sccc1NC(=O)CC1C(=O)NCCN1S(=O)(=O)c1cccs1 (stereo not drawn)	0.31
Cn1nccc1C(=O)Nc1ccc(Cl)cc1	-1.77
CCOc1cc(C2C(C(=O)OCc3ccc(OC)cc3)=C(C)NC3=C2C(=O)CC(C)(C)C3)ccc1O (stereo not drawn)	-0.47
Cc1cc(C(=O)Nc2ccc(F)cc2)c(C)o1	-1.68
COc1cccc(C2CC(C(F)(F)F)n3ncc(C(=O)O)c3N2)c1 (stereo not drawn)	-0.84
Nc1nnc(SCC(=O)N2CCc3ccccc3C2)s1	1.77
CCOC(=O)c1c(-c2ccccc2)c2oc3ccccc3c2[nH]c1=O	3.09*
O=C(Nc1ccc(N2CCN(c3ccc(C(F)(F)F)cn3)CC2)nc1)c1ccc(Cl)cc1	1
Cc1ccc(NS(=O)(=O)c2ccc(Cl)cc2)c([N+](=O)[O-])c1	-0.45
Cc1ccccc1-c1n[nH]c(=S)o1	-1.2
COc1ccc(C2C(C#N)=C3N=C(N)c4ccccc4N3C3=C2C(=O)CC(C)(C)C3)c(OC)c1 (stereo not drawn)	2.96
SMILES	Dicer inh
NCCc1nnc(SCc2ccccc2Cl)o1	0.34
COc1cc2ccccc2cc1C(=O)Nc1nc2ccccc2s1	-0.01
CCOC(=O)c1c(O)c2ccccc2n(C)c1=O	0.14
CC1CCC(C(=O)Oc2ccc(Cl)cc2)CC1 (stereo not drawn)	0.93
CN1CCN(C(=O)c2cc3n(n2)C(C(F)(F)F)CC(c2ccccc2)N3)CC1 (stereo not drawn)	3.18*
Cc1ccc2oc(-c3cccc(N)c3C)nc2c1	2.07
COC(=O)C1=C(N)Oc2cc(N(C)C)ccc2C1c1ccccc1OC (stereo not drawn)	3.17*
CCN(CC)C1=C(C(=O)c2ccccc2)N(CC(N)=O)S(=O)(=O)c2ccccc21	3.13*
COc1ccc(S(=O)(=O)NC2CCSC2=O)cc1 (stereo not drawn)	3.67*
CSc1nc(CSc2ccc(Cl)cc2)nc(C2CC2)c1C#N	6.88
CCN(CC)c1ccc(C2CC(=O)C3=C(C2)Nc2ccccc2NC3c2ccco2)cc1 (stereo not drawn)	8.17*
COc1ccccc1N=C1SCC(=O)N1Cc1ccco1	4.05*
CN1CCN(CCCN2c3ccccc3Sc3ccc(S(=O)(=O)N(C)C)cc32)CC1	5.97*
Cc1c(S(=O)(=O)Oc2ccccc2Cl)sc2ccc(Cl)cc12	-0.86
CC1CN(c2nc3ccccc3nc2SCC(=O)NC2CCCCC2)CC(C)O1 (stereo not drawn)	1.73
COc1ccc(N=C2SCC(=O)N2CCc2ccc(OC)c(OC)c2)cc1	2.33
C/C(=N/NC(=O)c1ccccc1)C(=O)O	3.29*
Clc1ccc(Oc2nc(-c3cccnc3)nc3ccccc23)cc1	1.41
CN(C)S(=O)(=O)n1cc(/C=C/c2noc(-c3ccccc3O)n2)c2ccccc21	-0.79
COc1ccc2cccc3c2c1C=CC3=O	4.22*
N#C/C(=N\OS(=O)(=O)c1ccc(Cl)cc1)S(=O)(=O)c1cccs1	-0.56
Cc1ccc(C2C3=C(Nc4c2c(=O)[nH]c(=O)n4C)c2ccccc2C3=O)cc1 (stereo not drawn)	2.19
CC(=O)N1CCC(C(=O)c2c(C)c(C)c(C)c(C)c2C)CC1	0.71
C=CCNc1oc(-c2ccc(F)cc2)nc1C#N	-0.55
Cc1ccc(-c2c3c(=O)n(C)c(=O)n(C)c3cn2C)cc1	0.83
SMILES	Dicer inh
CN(C(=O)CCCN1C(=O)c2cccc3cccc(c23)C1=O)c1ccccc1	-0.03
O=C1C2=C(C(c3ccccc3)=NCCN2)C(c2ccc(F)cc2)N1c1ccccc1 (stereo not drawn)	-1.33
O=S(=O)(NCc1cccc(Cl)c1)c1sc(Br)cc1Br	0.62
COCc1[nH]nc2c1C(c1cccc(Br)c1)C(C#N)=C(N)O2 (stereo not drawn)	-2.57
Cc1ccc(S(=O)(=O)NC(=O)NNC(=O)c2cc(C(C)(C)C)nn2Cc2ccc(F)cc2)cc1	1.36
Cc1ccc(S(=O)(=O)Nc2cc(C)ccc2C)cc1	0.42
COc1ccc(N2C(=O)CC(NCCc3c[nH]c4ccc(Cl)cc34)C2=O)cc1 (stereo not drawn)	-0.9
CCOc1cc(C2Nc3ccccc3-c3cc(C)nn32)ccc1O (stereo not drawn)	0.18
Cc1ccc(C)n1-c1cc([N+](=O)[O-])ccc1N1CCN(C(=O)N(C)C)CC1	0.36
S=C(NCC1CC1)Nc1ccc2[nH]ccc2c1	4.76*
Cc1ccc(S(=O)(=O)n2c(=O)sc3ccccc32)cc1	-0.13
CC1CCc2sc3ncnc(NCCCN4CCOCC4)c3c2C1 (stereo not drawn)	10.9
Cc1cc2nc(-c3cccc(Br)c3)cc(C(F)(F)F)n2n1	-1.47
CO/C(N)=N/C(=S)Nc1ccccc1	-0.79
O=C(Nc1ccc(Cl)cc1)c1cc2n(n1)C(C(F)(F)F)CC(c1ccco1)N2 (stereo not drawn)	1.38
CCC(Sc1nc2ccccc2o1)C(N)=O (stereo not drawn)	-0.84
CC1=C(C(=O)OC(C)C)C(c2ccc(F)c(Br)c2)CC(=O)N1 (stereo not drawn)	0.6
CCOC(=O)c1c(Cl)c(C(C)(C)C)nc(N2CCOCC2)c1C#N	-3.1
Cc1cc(/C(N)=N/OC(=O)c2ccccc2)c(-c2ccccc2)o1	-0.45
CCOC(=O)CCc1c(C)nc2c(-c3ccc(F)cc3)c(C)[nH]n2c1=O	0.13
CN(C)c1cc(-c2cccs2)oc(=O)c1Cl	-0.63
CC1=C(C(=O)OCCc2ccccc2)C(c2ccc3c(c2)OCO3)C2=C(CC(C)(C)CC2=O)N1 (stereo not drawn)	1.47
CCC(=O)Nc1nonc1-c1nc2ccccc2[nH]1	-7.17
Cc1oc2cc(OC(C)C(=O)O)ccc2c(=O)c1-c1ccc(Br)cc1 (stereo not drawn)	0.31
O=C1CC(NCCc2c[nH]c3ccccc23)C(=O)N1c1ccccc1 (stereo not drawn)	0.28
SMILES	Dicer inh
CC(O)CN1C(=O)c2cccc3cccc(c23)C1=O (stereo not drawn)	3.25*
O=c1c(=O)n2c(nn1Cc1ccccc1Cl)sc1ccccc12	-1.29
COc1ccc(N2C(=O)CC(Nc3ccc(O)cc3)C2=O)cc1 (stereo not drawn)	2.13
CCOc1cc(-c2cc(OC)c3c(C)oc(C)c3c(=O)c2)ccc1O	0.65
Cc1ccc(S(=O)(=O)N2CCN(CC(=O)Nc3cc(-c4ccccc4)sc3C(N)=O)CC2)cc1	0.76
COc1ccc(C2Nc3ccccc3NC3=C2C(=O)CC(c2ccccc2)C3)cc1OC (stereo not drawn)	0.83
C#CC(CC)(CC)NC(=O)/C=C/c1ccccc1	0.35
COc1ccc(C2C(C(=O)OCC(C)C)=C(C)NC3=C2C(=O)CC(c2ccccc2)C3)c(OC)c1 (stereo not drawn)	1.06

From PubChem
